Potency, outcome and activity, negative = cell killing data for 33 compounds are collected here from PubChem BioAssay (NCATS).

Records with an inconclusive call do not appear. Entries that show only a call come without a potency. The source holds several records for some structures; these can differ, active in one and inactive in another. Activity calls are given as the source filed them. Calls come from the whole dose curve; as a rule, active = well fitted curve in the direction sought with a large enough effect; inconclusive = small, poorly fitted or top-dose-only effect, or another doubt; inactive = no such curve, though single readings can be large; an effect the other way counts as inactive or inconclusive.

The first assay deals with Tov-21-G. Description: Primary qHTS to identify gynecologic anti-cancer compounds using libraries of approved drugs and bioactive compounds (AID 1345084). Note: nearly all actives have a fitted effect of over 55% in size. Note: potency is the fitted concentration of half-maximal effect. The settings on record: Gynecologic cancer cell panel viability, ATPlite luminescence, 48 h; series mostly up to 57.5 µM. The method in brief:
(§1)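 Cells, 1,000 per well, were allowed to settle for 16 h at 37 C before compound addition. Five concentrations were tested for 48 h, and viability was read by ATPlite luminescence after 15 min at room temperature.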
For orientation: qHTS replaces the single test concentration by a dilution series.
Take `CN(C)CCCSc1ccccc1NC(=O)/C=C/c1ccccc1`: the Potency result was “inactive”.
Still for that read-out and setting: as for `N[C@@H](Cc1cc(I)c(Oc2ccc(O)c(I)c2)c(I)c1)C(=O)O`, the entry is “inactive”.
On to `O=C(O)CCC(=O)c1ccc(-c2ccccc2)cc1`, for which the Potency entry was “inactive”.
Same read-out and setting: to `C/C(=C\C(=O)OCCCCCCCCC(=O)O)C[C@@H]1OC[C@H](C[C@@H]2O[C@H]2[C@@H](C)[C@H](C)O)[C@@H](O)[C@H]1O` belongs “inactive”.
In the case of `O=C(O)Cc1cc(I)c(Oc2ccc(O)c(I)c2)c(I)c1`, the Potency result was “inactive”.
Consider `CC(C)(C)c1ccc(CN2CCN(C(c3ccccc3)c3ccc(Cl)cc3)CC2)cc1` (stereo not given), for which the Potency result is “inactive”.
The same measure, in the same setting: to `Oc1ccc(/C=C/c2cc(O)cc(O)c2)cc1` belongs 22.4 µM (active); to `C[C@]12CC[C@@H]3c4ccc(OC(=O)c5ccccc5)cc4CC[C@H]3[C@@H]1CC[C@@H]2O`, “inactive”; to `CO[C@H]1C[C@@H]2CC[C@@H](C)[C@@](O)(O2)C(=O)C(=O)N2CCCC[C@H]2C(=O)O[C@H]([C@H](C)C[C@@H]2CC[C@@H](OC(=O)C(C)(CO)CO)[C@H](OC)C2)CC(=O)[C@H](C)/C=C(\C)[C@@H](O)[C@@H](OC)C(=O)[C@H](C)C[C@H](C)/C=C/C=C/C=C/1C`, “inactive”.
On the same count and under the same terms, as for `O=C(OCc1ccccc1)c1ccc(O)cc1`, the entry is “inactive”.
Same read-out and setting: to `O=C1c2ccccc2C(=O)c2c1ccc(O)c2O` belongs “inactive”; to `COc1ccc(C[C@H](C)NC[C@@H](O)c2ccc(O)c(NC=O)c2)cc1`, “inactive”; to `C=C1[C@H](CO)[C@@H](O)C[C@@H]1n1cnc2c(=O)[nH]c(N)nc21`, “inactive”.
Consider `CC1CC(OC(=O)C(O)c2ccccc2)CC(C)(C)C1` (stereo not given), for which the Potency result is “inactive”.
Still for that read-out and setting: as for `CCN(CC)CCOCCOC(=O)C(CC)(CC)c1ccccc1`, the entry is “inactive”; as for `Nc1ccc(N=Nc2ccccc2)c(N)n1`, “inactive”.
Still for that read-out and setting: as for `C[C@H]1O[C@@H](O[C@H]2[C@@H](O)C[C@H](O[C@H]3[C@@H](O)C[C@H](O[C@H]4CC[C@@]5(C)[C@H](CC[C@@H]6[C@@H]5C[C@@H](O)[C@]5(C)[C@@H](C7=CC(=O)OC7)CC[C@]65O)C4)O[C@@H]3C)O[C@@H]2C)C[C@H](O)[C@@H]1O`, the figure is 0.1 µM (active).
Still for that read-out and setting: to `C=C1CC[C@H](O)CC1=C/C=C1\CCC[C@]2(C)[C@@H]([C@H](C)/C=C/[C@H](C)C(C)C)CC[C@@H]12` belongs “inactive”.

A further assay has as its system Tov112D. The assay is described as above. The conditions noted are these: Gynecologic cancer cell panel viability, ATPlite luminescence, 48 h; series mostly up to 57.5 µM. Put shortly:
as §1
(ATP-based viability assays read luminescence as a measure of living cells.)
For `CN(C)CCCSc1ccccc1NC(=O)/C=C/c1ccccc1`, the compound was called inactive.
Turning to `N[C@@H](Cc1cc(I)c(Oc2ccc(O)c(I)c2)c(I)c1)C(=O)O`, the compound was called inactive.
Same read-out and setting: as for `O=C(O)CCC(=O)c1ccc(-c2ccccc2)cc1`, the entry is “inactive”; as for `C/C(=C\C(=O)OCCCCCCCCC(=O)O)C[C@@H]1OC[C@H](C[C@@H]2O[C@H]2[C@@H](C)[C@H](C)O)[C@@H](O)[C@H]1O`, “inactive”; as for `O=C(O)Cc1cc(I)c(Oc2ccc(O)c(I)c2)c(I)c1`, “inactive”.
On the same count and under the same terms, to `CC(C)(C)c1ccc(CN2CCN(C(c3ccccc3)c3ccc(Cl)cc3)CC2)cc1` (stereo not given) belongs “inactive”; to `C[C@]12CC[C@@H]3c4ccc(OC(=O)c5ccccc5)cc4CC[C@H]3[C@@H]1CC[C@@H]2O`, “inactive”.
Consider `CO[C@H]1C[C@@H]2CC[C@@H](C)[C@@](O)(O2)C(=O)C(=O)N2CCCC[C@H]2C(=O)O[C@H]([C@H](C)C[C@@H]2CC[C@@H](OC(=O)C(C)(CO)CO)[C@H](OC)C2)CC(=O)[C@H](C)/C=C(\C)[C@@H](O)[C@@H](OC)C(=O)[C@H](C)C[C@H](C)/C=C/C=C/C=C/1C`, for which the result was inactive.
Take `O=C(OCc1ccccc1)c1ccc(O)cc1`: the call was inactive.
On to `O=C1c2ccccc2C(=O)c2c1ccc(O)c2O`, for which the call was inactive.
Still for that read-out and setting: to `C=C1[C@H](CO)[C@@H](O)C[C@@H]1n1cnc2c(=O)[nH]c(N)nc21` belongs “inactive”; to `CC1CC(OC(=O)C(O)c2ccccc2)CC(C)(C)C1` (stereo not given), “inactive”.
Still for that read-out and setting: to `CCN(CC)CCOCCOC(=O)C(CC)(CC)c1ccccc1` belongs “inactive”; to `Nc1ccc(N=Nc2ccccc2)c(N)n1`, “inactive”; to `C=C1CC[C@H](O)CC1=C/C=C1\CCC[C@]2(C)[C@@H]([C@H](C)/C=C/[C@H](C)C(C)C)CC[C@@H]12`, “inactive”.
Still for that read-out and setting: to `CC(=O)Oc1cccc2c1C(=O)c1c(OC(C)=O)cc(C(=O)O)cc1C2=O` belongs “inactive”.

Tested on in the next assay: not listed separately
Nature of the assay: Drug repurposing screens with cells derived from glioblastoma tumor samples (AID 1345199). Note: nearly all actives have a fitted effect of over 40% in size. The conditions noted are these: GBM patient neurospheres viability, ATP luminescence, 48 h; at 20 µM (top of the series); tumour line C. The method in brief:
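Four patient lines of CD133+ GBM neurospheres were screened at several concentrations; hits were retested in those lines plus three slower-growing GBM lines, using 48-hour treatment and ATP-based viability.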
For `O=C(O)CCC(=O)c1ccc(-c2ccccc2)cc1`, the activity, negative = cell killing was -5.86% (inactive).
On the same count and under the same terms, as for `O=C(O)Cc1cc(I)c(Oc2ccc(O)c(I)c2)c(I)c1`, the figure is -19.1% (inactive).
As to `COc1ccc2c(c1)N(C[C@H](C)CN(C)C)c1ccccc1S2`, the activity, negative = cell killing is 13% (inactive).

Staying with this assay, now noted: GBM patient neurospheres viability, ATP luminescence, 48 h; at 45.9 µM (top of the series); tumour line B.
Regarding `CN(C)CCCSc1ccccc1NC(=O)/C=C/c1ccccc1`, the activity, negative = cell killing is -25.4% (inactive).
Turning to `N[C@@H](Cc1cc(I)c(Oc2ccc(O)c(I)c2)c(I)c1)C(=O)O`, the activity, negative = cell killing is 0.914% (inactive).
For `CC(C)=CCC/C(C)=C/CC/C(C)=C/CC/C(C)=C/CC1=C(C)C(=O)c2ccccc2C1=O`, the activity, negative = cell killing is -29.7% (inactive).
For the compound `CNC(=O)[C@H](Cc1c[nH]c2ccccc12)NC(=O)[C@@H](CC(=O)NO)CC(C)C`, the activity, negative = cell killing is -23.5% (inactive).
As to `Cc1c(N)nc([C@H](CC(N)=O)NC[C@H](N)C(N)=O)nc1C(=O)N[C@H](C(=O)N[C@H](C)[C@@H](O)[C@H](C)C(=O)N[C@H](C(=O)NCCc1nc(-c2nc(C(=O)NCCCCN=C(N)N)cs2)cs1)[C@@H](C)O)[C@@H](O[C@@H]1O[C@@H](CO)[C@@H](O)[C@H](O)[C@@H]1O[C@H]1O[C@H](CO)[C@@H](O)[C@H](OC(N)=O)[C@@H]1O)c1cnc[nH]1`, the activity, negative = cell killing is -16.7% (inactive).
On the same count and under the same terms, as for `C/C(=C\C(=O)OCCCCCCCCC(=O)O)C[C@@H]1OC[C@H](C[C@@H]2O[C@H]2[C@@H](C)[C@H](C)O)[C@@H](O)[C@H]1O`, the figure is -19.6% (inactive).
For the compound `CCOC(=O)C1=C(COCCN)NC(C)=C(C(=O)OC)C1c1ccccc1Cl` (stereo not given), the activity, negative = cell killing was -28.9% (inactive).
On the same count and under the same terms, to `CSc1nc2cc(Oc3cccc(Cl)c3Cl)c(Cl)cc2[nH]1` belongs -12.6% (inactive); to `C=CCN1CCCC1CNC(=O)c1cc(S(N)(=O)=O)cc(OC)c1OC` (stereo not given), -7.52% (inactive).
The same measure, in the same setting: as for `CCN(CC)CCOc1ccccc1OC`, the figure is 5.43% (inactive).
As for `Cc1c(Cl)cccc1Nc1ncccc1C(=O)O`, the activity, negative = cell killing is -16.8% (inactive).
Same read-out and setting: as for `C[C@]12CC[C@@H]3c4ccc(OC(=O)c5ccccc5)cc4CC[C@H]3[C@@H]1CC[C@@H]2O`, the figure is -25.4% (inactive); as for `CO[C@H]1C[C@@H]2CC[C@@H](C)[C@@](O)(O2)C(=O)C(=O)N2CCCC[C@H]2C(=O)O[C@H]([C@H](C)C[C@@H]2CC[C@@H](OC(=O)C(C)(CO)CO)[C@H](OC)C2)CC(=O)[C@H](C)/C=C(\C)[C@@H](O)[C@@H](OC)C(=O)[C@H](C)C[C@H](C)/C=C/C=C/C=C/1C`, -14.4% (inactive).
Still for that read-out and setting: to `O=C(OCc1ccccc1)c1ccc(O)cc1` belongs -16.7% (inactive).
Still for that read-out and setting: as for `O=C1c2ccccc2C(=O)c2c1ccc(O)c2O`, the figure is -22.8% (inactive); as for `Oc1cc(O)cc(O)c1`, -4.88% (inactive); as for `C=C1[C@H](CO)[C@@H](O)C[C@@H]1n1cnc2c(=O)[nH]c(N)nc21`, -13.2% (inactive).
Consider `CC1CC(OC(=O)C(O)c2ccccc2)CC(C)(C)C1` (stereo not given), for which the activity, negative = cell killing is -16.2% (inactive).
Regarding `CC(C)(C)NCC(O)c1ccc(O)c(CO)n1` (stereo not given), the activity, negative = cell killing was -4.38% (inactive).
Regarding `CCCCCCCCCC(=O)NO`, the activity, negative = cell killing was -14.3% (inactive).
Still for that read-out and setting: as for `CCCCCCCCCCCC(=O)N(CCO)CCO`, the figure is -26.4% (inactive); as for `CC1=C(/C=C/C(C)=C/C=C/C(C)=C/C(=O)Oc2c(C)c(C)c3c(c2C)CC[C@@](C)(CCC[C@H](C)CCC[C@H](C)CCCC(C)C)O3)C(C)(C)CCC1`, -7.62% (inactive).
On the same count and under the same terms, to `CC(=O)Oc1cccc2c1C(=O)c1c(OC(C)=O)cc(C(=O)O)cc1C2=O` belongs -17.6% (inactive).
